Results taken from PubChem BioAssay (NCATS).
Records with an inconclusive call do not appear. Unmarked numbers belong to inactive results. Calls follow the shape of the full dose curve; tested in HEK293 reporter line.

Test: qHTS for Inhibitors of the Functional Ribonucleoprotein Complex (vRNP) of Lassa (LASV) Arenavirus: Viability assay - alamar blue signal for LASV Primary Screen (AID 1347083)
Details: cell viability, alamar blue fluorescence (LASV minigenome counter-screen); series mostly up to 57.5 µM; activity change, negative = reduced viability: at the top concentration
% is scaled to controls: 0 for no effect and ±100 for the full control effect.
Also: nearly all actives have a fitted effect of over 80% in size.

Compound	activity change, negative = reduced viability
CCCCCCCCCCCC(C)=O	11.3% [at 115 µM]
CC(C)(O[C@@H]1O[C@H](CO)[C@@H](O)[C@H](O)[C@H]1O)[C@@H]1CC=C(C(=O)O)CC1	-10.8%
O=C1/C(=C\c2ccc(O)c(O)c2)Oc2c1ccc(O[C@@H]1O[C@H](CO)[C@@H](O)[C@H](O)[C@H]1O)c2O	-23.8%
O=c1cc(-c2ccccc2)oc2cc(O)ccc12	4.41%
Cc1cc(O)c2c(c1O)C(=O)C(O)=C(O)C2=O	-3.98%
CC1CCC(C(C)(C)S)C(=O)C1 (stereo not drawn)	17.9% [at 115 µM]
COc1cc2c(cc1O)[C@@H]1Cc3cc(OC)c(OC)cc3C(C2)N1C	-14.9%
COc1cc2cc(Oc3ccc4ccc(=O)oc4c3)c(=O)oc2cc1O[C@@H]1O[C@H](CO)[C@@H](O)[C@H](O)[C@H]1O	1.95%
O=c1c(O)c(-c2ccc(O[C@@H]3O[C@H](CO)[C@@H](O)[C@H](O)[C@H]3O)c(O)c2)oc2cc(O)cc(O)c12	0.204%
Cc1ccccc1C(=O)c1ccc(Nc2ccc(Br)cc2N)cc1Cl	-1.06%
COc1c2n(C)ccc3c-2n(c(=O)c1=O)c1ccccc31	2.94%
OCCNC1CCCc2c1[nH]c1ccc(-c3ccccc3)cc21 (stereo not drawn)	-3.09%
O=C(O)c1cccc(Br)c1	21.9%
COc1n[nH]c2nncnc12	-0.852%
CC1(C)C[C@H]2C3=CCC4[C@@]5(C)CC[C@H](O)[C@](C)(CO)C5CC[C@@]4(C)[C@]3(C)C[C@@H](O)[C@@]2(CO)[C@@H](O)[C@@H]1O (stereo partly drawn)	7.7%
COc1ccc(-c2cc(=O)c3c(O)cc(OC4OC(COC5OC(C)C(O)C(O)C5O)C(O)C(O)C4O)cc3o2)cc1O (stereo not drawn)	0.09%
C=CCCCCCCCCCCCC(O)CC(O)COC(C)=O (stereo not drawn)	18%
CC1=CC[C@@]23C[C@@H]1C(C)(C)[C@@H]2CC[C@H]3C	17.5% [at 115 µM]
CCCCC[C@H](O)C=C[C@H]1[C@H](O)CC(=O)[C@H]1CCCCCCC(=O)O	-23.6%
NC1=NCCCC1	16.8%

Compound	activity change, negative = reduced viability
CC(O)C(C)O (stereo not drawn)	2.9% [at 115 µM]
CCCC(=O)OCCC(C)CCC=C(C)C (stereo not drawn)	-2.9% [at 115 µM]
COc1cc2c(c(OC)c1OC)-c1c(cc3c(c1OC)OCO3)CC(C)C(C)(O)C2OC(=O)c1ccccc1 (stereo not drawn)	3.89% [at 24.7 µM]
COC(=O)c1ccc(=O)c2nc3/c(=C/O)c(O)cc(=O)c3[nH]c12	11.8%
CSCC[C@@H](N)C(=O)O	-4.73%
COc1cc(O)c2c(=O)c3c(O[C@H]4O[C@@H](CO)[C@H](O)[C@@H](O)[C@@H]4O)ccc(O)c3oc2c1	-2.48%
CC(=O)OCC(=O)[C@@]1(O)CC[C@H]2[C@@H]3CCC4=CC(=O)C=C[C@]4(C)[C@@H]3[C@@H](O)C[C@@]21C	-4.92%
CCC1(CC)C(=O)NC(=O)N(c2ccccc2)C1=O	4.29%
COc1cc2c(c(OC)c1OC)-c1c(cc(OC)c(OC)c1OC)CC(C)C(C)C2 (stereo not drawn)	8.69%
CCCO	0.234% [at 115 µM]
COc1ccc(C[C@@H]2c3cc(O)c(OC)cc3CCN2C)cc1O	3.9%
O=C(O)COc1ccc(Cl)cc1CO	8.93%
CC(C)C1=CC2=CC[C@@H]3[C@](C)(CCC[C@@]3(C)C(=O)O)[C@H]2CC1	16.6% [at 115 µM]
CSC(=S)NCc1c[nH]c2ccccc12	16.3%
N#CC(=C(N)Sc1ccc(N)cc1)c1ccccc1C(F)(F)F	13.3%
Nc1nc2c(ncn2[C@@H]2O[C@H](CO)[C@@H](O)[C@@H]2O)c(=O)[nH]1	-2.66%
COc1ccc2[nH]cc(CCO)c2c1	4.32%
CC(C)=CCC[C@](C)(O[C@@H]1O[C@H](CO)[C@@H](O)[C@H](O)[C@H]1O)[C@H]1CC[C@]2(C)[C@@H]1[C@H](O)C[C@@H]1[C@@]3(C)CC[C@H](O[C@@H]4O[C@H](CO)[C@@H](O)[C@H](O)[C@H]4O[C@@H]4O[C@H](CO)[C@@H](O)[C@H](O)[C@H]4O)C(C)(C)[C@@H]3[C@@H](O)C[C@]12C	-36.1%
CC(CCC(=O)O)C1CCC2C3CC(O)C4CC(O)CC[C@]4(C)C3CCC12C (stereo partly drawn)	38.8%

Test: qHTS for Inhibitors of the Functional Ribonucleoprotein Complex (vRNP) of Lymphocytic Choriomeningitis Arenaviruses (LCMV): Viability assay - alamar blue signal for LCMV Primary Screen (AID 1347085)
Details: alamar blue viability counter-screen, LCMV vRNP screen cells; series mostly up to 57.5 µM; activity change, negative = lower viability: at the top concentration

Compound	activity change, negative = lower viability
CCCCCCCCCCCC(C)=O	20.4% [at 115 µM]
CC(C)(O[C@@H]1O[C@H](CO)[C@@H](O)[C@H](O)[C@H]1O)[C@@H]1CC=C(C(=O)O)CC1	7.23%
O=C1/C(=C\c2ccc(O)c(O)c2)Oc2c1ccc(O[C@@H]1O[C@H](CO)[C@@H](O)[C@H](O)[C@H]1O)c2O	-17.5%
O=c1cc(-c2ccccc2)oc2cc(O)ccc12	-4.17%
Cc1cc(O)c2c(c1O)C(=O)C(O)=C(O)C2=O	-13.8%
CC1CCC(C(C)(C)S)C(=O)C1 (stereo not drawn)	11.7% [at 115 µM]
COc1cc2c(cc1O)[C@@H]1Cc3cc(OC)c(OC)cc3C(C2)N1C	-17.2%
COc1cc2cc(Oc3ccc4ccc(=O)oc4c3)c(=O)oc2cc1O[C@@H]1O[C@H](CO)[C@@H](O)[C@H](O)[C@H]1O	1.6%
O=c1c(O)c(-c2ccc(O[C@@H]3O[C@H](CO)[C@@H](O)[C@H](O)[C@H]3O)c(O)c2)oc2cc(O)cc(O)c12	16.8%
Cc1ccccc1C(=O)c1ccc(Nc2ccc(Br)cc2N)cc1Cl	19.6%
COc1c2n(C)ccc3c-2n(c(=O)c1=O)c1ccccc31	3.17%
OCCNC1CCCc2c1[nH]c1ccc(-c3ccccc3)cc21 (stereo not drawn)	-7.46%
O=C(O)c1cccc(Br)c1	15.5%
COc1n[nH]c2nncnc12	8.36%
CC1(C)C[C@H]2C3=CCC4[C@@]5(C)CC[C@H](O)[C@](C)(CO)C5CC[C@@]4(C)[C@]3(C)C[C@@H](O)[C@@]2(CO)[C@@H](O)[C@@H]1O (stereo partly drawn)	-4.38%
COc1ccc(-c2cc(=O)c3c(O)cc(OC4OC(COC5OC(C)C(O)C(O)C5O)C(O)C(O)C4O)cc3o2)cc1O (stereo not drawn)	6.79%
C=CCCCCCCCCCCCC(O)CC(O)COC(C)=O (stereo not drawn)	12.5%
CC1=CC[C@@]23C[C@@H]1C(C)(C)[C@@H]2CC[C@H]3C	21% [at 115 µM]
CCCCC[C@H](O)C=C[C@H]1[C@H](O)CC(=O)[C@H]1CCCCCCC(=O)O	-1.37%
NC1=NCCCC1	4.29%

Compound	activity change, negative = lower viability
CC(O)C(C)O (stereo not drawn)	11.5% [at 115 µM]
CCCC(=O)OCCC(C)CCC=C(C)C (stereo not drawn)	7.01% [at 115 µM]
COc1cc2c(c(OC)c1OC)-c1c(cc3c(c1OC)OCO3)CC(C)C(C)(O)C2OC(=O)c1ccccc1 (stereo not drawn)	4.32% [at 24.7 µM]
COC(=O)c1ccc(=O)c2nc3/c(=C/O)c(O)cc(=O)c3[nH]c12	-0.871%
CSCC[C@@H](N)C(=O)O	-7.75%
COc1cc(O)c2c(=O)c3c(O[C@H]4O[C@@H](CO)[C@H](O)[C@@H](O)[C@@H]4O)ccc(O)c3oc2c1	5.56%
CC(=O)OCC(=O)[C@@]1(O)CC[C@H]2[C@@H]3CCC4=CC(=O)C=C[C@]4(C)[C@@H]3[C@@H](O)C[C@@]21C	-0.0915%
CCC1(CC)C(=O)NC(=O)N(c2ccccc2)C1=O	12.2%
COc1cc2c(c(OC)c1OC)-c1c(cc(OC)c(OC)c1OC)CC(C)C(C)C2 (stereo not drawn)	10.6%
CCCO	-4.99% [at 115 µM]
COc1ccc(C[C@@H]2c3cc(O)c(OC)cc3CCN2C)cc1O	0.503%
O=C(O)COc1ccc(Cl)cc1CO	8.39%
CC(C)C1=CC2=CC[C@@H]3[C@](C)(CCC[C@@]3(C)C(=O)O)[C@H]2CC1	19.5% [at 115 µM]
CSC(=S)NCc1c[nH]c2ccccc12	14.7%
N#CC(=C(N)Sc1ccc(N)cc1)c1ccccc1C(F)(F)F	8.83%
Nc1nc2c(ncn2[C@@H]2O[C@H](CO)[C@@H](O)[C@@H]2O)c(=O)[nH]1	21.3%
COc1ccc2[nH]cc(CCO)c2c1	-2.35%
CC(C)=CCC[C@](C)(O[C@@H]1O[C@H](CO)[C@@H](O)[C@H](O)[C@H]1O)[C@H]1CC[C@]2(C)[C@@H]1[C@H](O)C[C@@H]1[C@@]3(C)CC[C@H](O[C@@H]4O[C@H](CO)[C@@H](O)[C@H](O)[C@H]4O[C@@H]4O[C@H](CO)[C@@H](O)[C@H](O)[C@H]4O)C(C)(C)[C@@H]3[C@@H](O)C[C@]12C	3.97%
CC(CCC(=O)O)C1CCC2C3CC(O)C4CC(O)CC[C@]4(C)C3CCC12C (stereo partly drawn)	28.3%
